# Results as given in PubChem BioAssay (Tox21).
# A number with no mark means an inactive call. Records with an inconclusive call do not appear. A call without a number means that no potency is given here. Calls of active or inactive are those of the source. The call rests on the fitted dose curve; in most records, active means well fitted curve in the direction sought with a large enough effect in the repeat runs; inconclusive means weak or mixed curves; inactive means no such curve, though single readings can be large; an effect the other way counts as inactive or inconclusive.
# Key:
# [1] = qHTS RealTime-Glo MT Cell Viability Assay in HEK293 cells - 40 hour (AID 1224874); settings: RealTime-Glo luminescence; max response: hits give low values; further: nearly all actives have a fitted effect of over 50% in size; further: potency means the concentration at half of the fitted maximal effect
# Outline: (§1)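 Tox21 screen in HEK293 using RealTime-Glo MT chemistry, with cells and reagent co-dispensed. Luminescence proportional to viable cell number was captured at intervals during 40 h compound exposure at 37 C.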
# [2] = A CellTox Green Cytotoxicity Assay to monitor cytotoxicity in HEK293 cells - 24 hour (AID 1224875); further: series mostly up to about 77 µM; nearly all actives have a fitted effect of over 45% in size
# Outline: (§2)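 Seeding of HEK293 cells together with cytotoxicity dye preceded a 5 h incubation at 37 C/5% CO2. Test compounds in DMSO were then added and fluorescence monitored across 40 h.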
# [3] = A CellTox Green Cytotoxicity Assay to monitor cytotoxicity in HepG2 cells - 16 hour (AID 1224876); further: nearly all actives have a fitted effect of over 45% in size
# Outline: (§3)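 Nonlytic assay: viable cells exclude the dye, so fluorescence scales with cell death. HepG2 at 600 cells/well, compounds added after 5 h, signal read across 40 h.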
# [4] = qHTS RealTime-Glo MT Cell Viability Assay in HepG2 cells - 32 hour (AID 1224877); further: nearly all actives have a fitted effect of over 55% in size
# Outline: (§4)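 HepG2 cells were seeded at 600 cells/well together with NanoLuc luciferase and a cell-permeant prosubstrate, preincubated 5 h at 37 C/5% CO2, then pin-dosed with compounds in DMSO. Nonlytic luminescence from viable cells was read at each time point.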
# [5] = A CellTox Green Cytotoxicity Assay to monitor cytotoxicity in HepG2 cells - 24 hour (AID 1224878); further: nearly all actives have a fitted effect of over 45% in size; further: potency means the concentration at half of the fitted maximal effect
# Outline: as §3
# [6] = A CellTox Green Cytotoxicity Assay to monitor cytotoxicity in HepG2 cells - 40 hour (AID 1224879); further: nearly all actives have a fitted effect of over 40% in size; further: potency means the concentration at half of the fitted maximal effect
# Outline: as §3
# [7] = qHTS RealTime-Glo MT Cell Viability Assay in HEK293 cells - 0 hour (AID 1224880); further: top concentration of the series differs between compounds; nearly all actives have a fitted effect of over 45% in size
# Outline: as §1
# [8] = A CellTox Green Cytotoxicity Assay to monitor cytotoxicity in HEK293 cells - 32 hour (AID 1224881); further: nearly all actives have a fitted effect of over 40% in size
# Outline: as §2
# [9] = A CellTox Green Cytotoxicity Assay to monitor cytotoxicity in HepG2 cells - 0 hour (AID 1224882); further: nearly all actives have a fitted effect of over 35% in size
# Outline: as §3
# [10] = A CellTox Green Cytotoxicity Assay to monitor cytotoxicity in HEK293 cells - 8 hour (AID 1224884); further: nearly all actives have a fitted effect of over 35% in size
# Outline: as §2
# [11] = qHTS RealTime-Glo MT Cell Viability Assay in HepG2 cells - 16 hour (AID 1224885); further: nearly all actives have a fitted effect of over 50% in size
# Outline: as §4
# [12] = qHTS RealTime-Glo MT Cell Viability Assay in HEK293 cells - 24 hour (AID 1224886); further: nearly all actives have a fitted effect of over 50% in size; further: potency means the concentration at half of the fitted maximal effect; on activity change, negative = cytotoxicity: top concentration of the series differs between compounds
# Outline: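 HEK293 cells were seeded at 600 cells/well together with NanoLuc luciferase and cell-permeant prosubstrate, preincubated 5 h at 37 C/5% CO2, then given compound in DMSO by pintool. Luminescence from viable-cell prosubstrate reduction was read repeatedly over 40 h.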
# [13] = qHTS RealTime-Glo MT Cell Viability Assay in HEK293 cells - 8 hour (AID 1224887); further: nearly all actives have a fitted effect of over 50% in size; further: potency means the concentration at half of the fitted maximal effect; on activity change, negative = cytotoxicity: top concentration of the series differs between compounds
# Outline: as §1
# [14] = A CellTox Green Cytotoxicity Assay to monitor cytotoxicity in HEK293 cells - 16 hour (AID 1224888); further: nearly all actives have a fitted effect of over 35% in size
# Outline: as §2
# [15] = qHTS RealTime-Glo MT Cell Viability Assay in HepG2 cells - 0 hour (AID 1224889); further: nearly all actives have a fitted effect of over 50% in size
# Outline: as §4
# [16] = qHTS assay to identify small molecule antagonists of the estrogen receptor alpha (ER-alpha) signaling pathway using the BG1 cell line in the presence of 0.1 nM 17-beta-estradiol - cell viability counter screen (AID 1259241); further: nearly all actives have a fitted effect of over 40% in size
# Outline: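 In this screen, hormone-deprived VM7Luc4E2 cells were seeded at 4,000 per well, dosed with compound and 0.1 nM estradiol final, and incubated 22 hr at 37C and 5% CO2; fluorogenic live-cell protease signal reported viability.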
# [17] = qHTS assay to identify small molecule antagonists of the androgen receptor (AR) signaling pathway using the MDA cell line in the presence of 0.5 nM R1881 - cell viability counter screen (AID 1259242); further: nearly all actives have a fitted effect of over 45% in size; further: potency means the concentration at half of the fitted maximal effect
# Outline: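 R1881 at 0.5 nM final stimulated MDA-kb2 cells during 16 hr compound treatment at 37C. Cytotoxicity read: CellTiter-Fluor fluorescence after 30 min.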
# [18] = A CellTox Green Cytotoxicity Assay to monitor cytotoxicity in HepG2 cells - 32 hour (AID 1224883); further: nearly all actives have a fitted effect of over 50% in size; further: potency means the concentration at half of the fitted maximal effect
# Outline: as §3
# [19] = A CellTox Green Cytotoxicity Assay to monitor cytotoxicity in HepG2 cells - 8 hour (AID 1224890); further: nearly all actives have a fitted effect of over 45% in size
# Outline: as §3
# [20] = molecular target: Androgen receptor (Homo sapiens) (UniProt P10275); assay: qHTS assay to identify small molecule antagonists of the androgen receptor (AR) signaling pathway using the MDA cell line in the presence of 0.5 nM R1881 (AID 1259243); further: nearly all actives have a fitted effect of over 50% in size; further: potency means the concentration at half of the fitted maximal effect
# Outline: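 We exposed MDA-kb2 cells to compounds under 0.5 nM R1881 stimulation for 16 hr at 37C and quantified MMTV-driven luciferase by luminescence.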
# Chain of Androgen receptor (Homo sapiens) (P10275 whole entry, looked up): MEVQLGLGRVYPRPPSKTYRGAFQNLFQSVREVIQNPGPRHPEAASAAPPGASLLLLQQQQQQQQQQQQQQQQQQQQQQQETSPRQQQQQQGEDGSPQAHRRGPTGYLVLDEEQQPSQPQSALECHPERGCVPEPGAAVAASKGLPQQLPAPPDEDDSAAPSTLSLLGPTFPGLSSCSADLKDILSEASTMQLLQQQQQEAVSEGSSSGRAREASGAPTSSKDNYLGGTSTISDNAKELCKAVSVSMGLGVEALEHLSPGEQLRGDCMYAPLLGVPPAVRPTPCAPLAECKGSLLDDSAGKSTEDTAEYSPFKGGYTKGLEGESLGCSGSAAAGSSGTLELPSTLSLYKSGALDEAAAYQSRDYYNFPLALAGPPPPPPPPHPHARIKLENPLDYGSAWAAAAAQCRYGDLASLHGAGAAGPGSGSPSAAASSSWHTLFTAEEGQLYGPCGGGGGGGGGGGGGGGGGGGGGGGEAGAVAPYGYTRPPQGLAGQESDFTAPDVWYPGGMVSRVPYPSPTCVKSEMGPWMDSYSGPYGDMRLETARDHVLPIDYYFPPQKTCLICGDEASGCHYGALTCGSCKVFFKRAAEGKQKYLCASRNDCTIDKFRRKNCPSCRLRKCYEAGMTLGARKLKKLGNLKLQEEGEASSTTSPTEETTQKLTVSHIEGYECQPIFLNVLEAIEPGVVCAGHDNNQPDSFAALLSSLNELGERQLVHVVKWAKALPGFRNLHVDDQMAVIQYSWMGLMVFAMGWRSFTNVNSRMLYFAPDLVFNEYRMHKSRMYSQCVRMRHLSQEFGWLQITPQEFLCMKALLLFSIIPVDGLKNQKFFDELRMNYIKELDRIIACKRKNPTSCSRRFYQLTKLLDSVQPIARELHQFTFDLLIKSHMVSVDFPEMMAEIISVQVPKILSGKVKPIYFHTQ
structure (smiles),measurement,setting,value
C=C(C)C1CCC(C)CC1O (stereo unspecified),max response,[1],5.16%
same,Potency,[2],inactive
same,Potency,[3],inactive
same,Potency,[4],inactive
same,Potency,[5],inactive
same,Potency,[6],inactive
same,Potency,[7],inactive
same,Potency,[8],inactive
same,Potency,[9],inactive
same,Potency,[10],inactive
same,Potency,[11],inactive
same,Potency,[12],inactive
same,Potency,[13],inactive
same,Potency,[14],inactive
same,Potency,[15],inactive
same,Potency,[16],inactive
same,Potency,[17],inactive
O=C1OC(=O)c2cc(-c3ccc4c(c3)C(=O)OC4=O)ccc21,max response,[1],0.595%
same,Potency,[2],inactive
same,Potency,[3],inactive
same,Potency,[4],inactive
same,Potency,[5],inactive
same,Potency,[6],inactive
same,Potency,[7],inactive
same,Potency,[9],inactive
same,Potency,[18],inactive
same,Potency,[10],inactive
same,Potency,[11],inactive
same,Potency,[12],inactive
same,Potency,[13],inactive
same,Potency,[14],inactive
same,Potency,[15],inactive
same,Potency,[19],inactive
same,Potency,[16],inactive
same,Potency,[17],inactive
Nc1c(Br)cc([N+](=O)[O-])cc1Br,max response,[1],-23.8%
same,Potency,[2],inactive
same,Potency,[3],inactive
same,Potency,[4],inactive
same,Potency,[5],inactive
same,Potency,[6],inactive
same,Potency,[7],inactive
same,Potency,[9],inactive
same,Potency,[18],inactive
same,Potency,[10],inactive
same,Potency,[11],inactive
same,Potency,[12],inactive
same,Potency,[13],inactive
same,Potency,[14],inactive
same,Potency,[15],inactive
same,Potency,[19],inactive
same,Potency,[16],inactive
same,Potency,[17],inactive
Oc1ccc2c(c1)CCC2,max response,[1],-3.07%
same,Potency,[2],inactive
same,Potency,[4],inactive
same,Potency,[5],inactive
same,Potency,[6],inactive
same,Potency,[7],inactive
same,Potency,[9],inactive
same,Potency,[18],inactive
same,Potency,[10],inactive
same,Potency,[11],inactive
same,Potency,[12],inactive
same,Potency,[13],inactive
same,Potency,[14],inactive
same,Potency,[15],inactive
same,Potency,[19],inactive
same,Potency,[16],inactive
same,Potency,[17],inactive
same,Potency,[20],inactive
O=[N+]([O-])c1ccc(O)c2ncccc12,Potency,[1],9.52 µM (active)
same,Potency,[2],inactive
same,Potency,[4],inactive
same,Potency,[5],inactive
same,Potency,[6],4.25 µM (active)
same,Potency,[7],inactive
same,Potency,[8],inactive
same,Potency,[10],inactive
same,Potency,[11],inactive
same,Potency,[13],inactive
same,Potency,[14],inactive
same,Potency,[15],inactive
same,Potency,[17],9.44 µM (active)
Clc1nc(C(Cl)(Cl)Cl)c(Cl)c(Cl)c1Cl,Potency,[1],0.011 µM (active)
same,Potency,[3],inactive
same,Potency,[5],43.6 µM (active)
same,Potency,[6],43.6 µM (active)
same,Potency,[7],inactive
same,Potency,[9],inactive
same,Potency,[18],43.6 µM (active)
same,Potency,[12],inactive
same,Potency,[15],inactive
same,Potency,[19],inactive
same,Potency,[16],inactive
same,Potency,[17],30.6 µM (active)
c1ccc2occc2c1,max response,[1],2.38%
same,Potency,[2],inactive
same,Potency,[4],inactive
same,Potency,[5],inactive
same,Potency,[6],inactive
same,Potency,[7],inactive
same,Potency,[9],inactive
same,Potency,[18],inactive
same,Potency,[10],inactive
same,Potency,[11],inactive
same,Potency,[12],inactive
same,Potency,[15],inactive
same,Potency,[19],inactive
same,Potency,[16],inactive
same,Potency,[17],inactive
CC(C)C(=O)C(C)C,max response,[1],8.37%
same,Potency,[2],inactive
same,Potency,[4],inactive
same,Potency,[5],inactive
same,Potency,[6],inactive
same,Potency,[7],inactive
same,Potency,[8],inactive
same,Potency,[9],inactive
same,Potency,[10],inactive
same,Potency,[11],inactive
same,Potency,[12],inactive
same,Potency,[13],inactive
same,Potency,[14],inactive
same,Potency,[15],inactive
same,Potency,[16],inactive
same,Potency,[17],inactive
same,Potency,[20],inactive
C=CCc1cc(S(=O)(=O)c2ccc(O)c(CC=C)c2)ccc1O,Potency,[1],24.5 µM (active)
same,Potency,[2],inactive
same,Potency,[5],inactive
same,Potency,[6],inactive
same,Potency,[8],inactive
same,Potency,[9],inactive
same,Potency,[10],inactive
same,Potency,[12],27.5 µM (active)
same,Potency,[13],24.5 µM (active)
same,Potency,[14],inactive
same,Potency,[19],inactive
same,Potency,[16],inactive
same,Potency,[17],inactive
same,Potency,[20],inactive
CC(c1cc(C(C)(C)C)cc(C(C)(C)C)c1O)c1cc(C(C)(C)C)cc(C(C)(C)C)c1O,Potency,[1],19.5 µM (active)
same,Potency,[2],inactive
same,Potency,[4],inactive
same,Potency,[5],inactive
same,Potency,[6],inactive
same,Potency,[7],inactive
same,Potency,[8],inactive
same,Potency,[9],inactive
same,Potency,[18],inactive
same,Potency,[10],inactive
same,Potency,[11],inactive
same,Potency,[13],inactive
same,Potency,[14],inactive
same,Potency,[15],inactive
same,Potency,[16],inactive
same,Potency,[17],inactive
[Cl][Dy]([Cl])[Cl],max response,[1],-3.97%
same,Potency,[2],inactive
same,Potency,[4],inactive
same,Potency,[5],inactive
same,Potency,[6],inactive
same,Potency,[7],inactive
same,Potency,[8],inactive
same,Potency,[9],inactive
same,Potency,[18],inactive
same,Potency,[11],inactive
same,Potency,[12],inactive
same,Potency,[13],inactive
same,Potency,[14],inactive
same,Potency,[15],inactive
same,Potency,[19],inactive
same,Potency,[16],inactive
same,Potency,[17],inactive
O[Si](c1ccccc1)(c1ccccc1)c1ccccc1,Potency,[1],38.9 µM (active)
same,Potency,[2],inactive
same,Potency,[4],inactive
same,Potency,[5],inactive
same,Potency,[6],inactive
same,Potency,[7],inactive
same,Potency,[9],inactive
same,Potency,[10],inactive
same,Potency,[11],inactive
same,Potency,[14],inactive
same,Potency,[15],inactive
same,Potency,[19],inactive
same,Potency,[16],inactive
same,Potency,[17],inactive
same,Potency,[20],30.6 µM (active)
COc1cc(C(C)C)ccc1C,max response,[1],-0.423%
same,activity change,[2],"-1.5% [at 15.8 µM, hits give high values]"
same,"activity change, negative = cytotoxic",[4],7.91% [at 15.8 µM]
same,cytotoxicity,[5],-14.9% [at 15.8 µM]
same,cytotoxicity increase,[6],-18.2% [at 15.8 µM]
same,"activity change, negative = cytotoxicity",[7],6.56% [at 15.8 µM]
same,cytotoxicity increase,[8],-4.81% [at 15.8 µM]
same,cytotoxicity,[9],-8.39% [at 15.8 µM]
same,cytotoxicity increase,[10],-0.16% [at 15.8 µM]
same,"activity change, negative = cytotoxic",[11],-0.349% [at 15.8 µM]
same,"activity change, negative = cytotoxicity",[12],0.818% [at 15.8 µM]
same,"activity change, negative = cytotoxicity",[13],1.54% [at 15.8 µM]
same,activity change,[14],"-2.08% [at 15.8 µM, hits give high values]"
same,"activity change, negative = cytotoxicity",[15],-5.12% [at 15.8 µM]
same,cytotoxicity increase,[19],-11.9% [at 15.8 µM]
same,"activity change, negative = cytotoxicity",[16],-2.73% [at 19 µM]
same,"viability change, negative = cytotoxic",[17],0.996% [at 19 µM]
same,"activity, negative = inhibition",[20],-0.285% [at 19 µM]
c1ccc(C[P+](c2ccccc2)(c2ccccc2)c2ccccc2)cc1,Potency,[1],1.38 µM (active)
same,Potency,[2],inactive
same,Potency,[4],inactive
same,Potency,[6],19.5 µM (active)
same,Potency,[7],inactive
same,Potency,[9],inactive
same,Potency,[18],21.9 µM (active)
same,Potency,[10],inactive
same,Potency,[11],inactive
same,Potency,[12],1.74 µM (active)
same,Potency,[14],inactive
same,Potency,[15],inactive
same,Potency,[17],10.9 µM (active)
